Experimental data: PubChem BioAssay AID2057 (The Scripps Research Institute Molecular Screening Center, 2009)
Among all 320,000 compounds or so, about 2,100 (0.66%) were called active. Many of the other results were omitted from the sample, so actives are more common in it than they were. Values without a mark were called inactive.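 How the source made its calls: active means inhibition above the mean inhibition of all tested compounds plus 3 SD, set per campaign (cut at about 40% in these data); inactive means the rest.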

Molecular target: Induced myeloid leukemia cell differentiation protein Mcl-1 (Homo sapiens) (UniProt Q07820)
Sequence (Q07820 whole entry, looked up): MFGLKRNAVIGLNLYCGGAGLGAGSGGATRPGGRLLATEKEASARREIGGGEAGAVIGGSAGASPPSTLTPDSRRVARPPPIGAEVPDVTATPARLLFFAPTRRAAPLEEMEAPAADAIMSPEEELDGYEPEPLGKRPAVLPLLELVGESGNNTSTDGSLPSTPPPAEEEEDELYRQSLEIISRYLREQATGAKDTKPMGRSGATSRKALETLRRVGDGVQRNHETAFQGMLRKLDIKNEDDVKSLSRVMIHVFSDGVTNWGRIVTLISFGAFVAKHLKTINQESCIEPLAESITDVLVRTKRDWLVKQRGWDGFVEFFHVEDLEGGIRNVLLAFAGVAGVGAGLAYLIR
Experiment: inhibitors of MCL1 binding to BIM-BH3, primary screen, biochemical, fluorescence polarization (AID 2057);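 further: 0% = DMSO wells and 100% = unlabeled Bim-BH3 peptide control; higher means more loss of mP so more displacement of Bim peptide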
Settings: GST-MCL1 / FITC-Bim-BH3 fluorescence polarization; at 10.9 µM; stronger effect = higher value

Row | Compound | inhibition
1 | CN1CCc2nc(SC(C(=O)O)c3ccccc3)c(C#N)c(-c3cccs3)c2C1 (centres undefined) | 45.7% (active)
2 | O=C(CCNC(=O)C1CCN(S(=O)(=O)c2ccccc2)CC1)NC1CC1 | 1.06%
3 | O=c1[nH]c(=O)c2nc3ccccc3nc2[nH]1 | 40.2% (active)
4 | Cc1nnc(NC(=O)/C=C/c2ccco2)s1 | 53.5% (active)
5 | CCCSC(=S)NC1CCS(=O)(=O)C1 (centres undefined) | 2.09%
6 | Oc1ccc(-c2onc3ccc(Cl)cc23)cc1 | -2.01%
7 | COC(=O)[C@H](Cc1ccccc1)NC(=O)Nc1ccc(OC)cc1 | 2.03%
8 | CCCC1OC23CCCCC2C(C#N)(C#N)C1(C#N)C(=N)O3 (centres undefined) | 95.8% (active)
9 | O=C(COC(=O)/C=C/c1ccc(S(=O)(=O)N2CCCCCC2)cc1)NCc1ccccc1Cl | 5.88%
10 | CS(=O)(=O)N(CC(=O)N1CCN(c2ccc(F)cc2)CC1)C1CCCCC1 | -4.24%
11 | O=C(c1ccc(OC2CCN(C(=O)c3cccnc3)CC2)cc1)N1CCCCCC1 | 1.48%
12 | O=C(N/N=C/c1cc(Cl)cc([N+](=O)[O-])c1O)C(O)(c1ccccc1)c1ccccc1 | 9.22%
13 | CC(C)N(C(=O)COC(=O)c1ccccc1C(=O)N1CCN(c2ccc(F)cc2)CC1)C(C)C | 11.2%
14 | O=C(NC(=S)Nc1ccc(S(=O)(=O)N2CCOCC2)cc1)c1ccccc1[N+](=O)[O-] | 14.4%
15 | Oc1cc2c(cc1O)CN(C(=S)NCCc1ccc(Cl)cc1)CCC2 | 34.4%
16 | CS(=O)(=O)N1CCc2nc(-c3ccccc3)sc2C1 | 7.75%
17 | COC(=O)C1=C(Nc2ccc(C)cc2)C=C(C)C(C(=O)OC)C1c1ccc(F)cc1 (centres undefined) | -0.87%
18 | CCCn1c(C(C)Nc2nc(-c3ccc(C)cc3)cs2)nc2cc(Cl)c(N3CCCCC3)cc21 (centres undefined) | 5.75%
19 | Cc1ccc(/C=N/NC(=O)COc2ccccc2-c2ccccc2)cc1 | 66.9% (active)
20 | Cc1ccc(C(=O)N/N=C/c2cccc3ccccc23)cn1 | -3.5%
21 | CC(C)(C)NC(=O)COC(=O)c1cc(Br)ccc1Cl | -2.96%
22 | Cn1cnc2c1c(=O)n(Cc1ccccc1C#N)c(=O)n2C | 2.03%
23 | CC(C)(CNC(=O)Cc1ccc(Cl)cc1Cl)N1CCOCC1 | 4.7%
24 | COc1ccc(NS(=O)(=O)c2ccc(F)cc2F)cn1 | 8.27%
25 | Clc1ccccc1CSc1nnc(-c2ccco2)c(-c2ccco2)n1 | 79.9% (active)

Row | Compound | inhibition
26 | Cc1cc(Cl)ccc1NNC(=O)c1snnc1C | 6.52%
27 | Cc1ccc(Cc2cnc(NC(=O)/C(C#N)=C/c3ccc(-c4cccc([N+](=O)[O-])c4)o3)s2)cc1 | -0.71%
28 | CCC(=O)c1cc(F)ccc1OCC(=O)Nc1ccc2c(c1)OCCO2 | -2.34%
29 | Cc1nc2nc(C)c(NS(=O)(=O)c3ccc(C(C)(C)C)cc3)c(=O)n2[nH]1 | 0.66%
30 | CCOc1ccc(C2=CC(c3ccccc3)n3ncnc3N2)cc1 (centres undefined) | 6.81%
31 | O=C(C1=C(O)C(=O)N(c2ncccn2)C1c1cccs1)c1ccco1 (centres undefined) | 117% (active)
32 | C/C=C\C=C\C(=O)N1CC2(CC(c3cccc(NC(=O)/C(C)=C\C)c3)=NO2)C[C@H]1C(N)=O (some centres undefined) | 0%
33 | O=C(Cc1ccc(-n2c(=O)c3sccc3n(Cc3ccc(F)cc3)c2=O)cc1)NCc1ccco1 | -2.64%
34 | CC[N+](C)(CC)CCC[n+]1c(-c2ccccc2)c2cc(N)ccc2c2ccc(N)cc21 | 122% (active)
35 | Oc1ccc2ccccc2c1N=Nc1nccs1 | 61.4% (active)
36 | C=CCc1ccccc1OCC(=O)N/N=C/c1ccccc1OCC | -1.1%
37 | CCOC(=O)N1CCN(C(=O)C(C)NC(=O)c2ccco2)CC1 (centres undefined) | -1.38%
38 | COc1ccc2nc(N3CCCC(O)C3)c(C#N)cc2c1 (centres undefined) | 26.1%
39 | CC(=O)c1ccc(N2C(=NC(=O)C(C)C)SC3CS(=O)(=O)CC32)cc1 (centres undefined) | 2.13%
40 | CN(C)N=Nc1ccc2nc[nH]c2c1 | 2.69%
41 | CCC1SC2=NCCN2C1(O)c1ccc(Cl)cc1 (centres undefined) | 7.57%
42 | O=C1c2ccccc2C(=O)N1CCC(O)C[N+](=O)[O-] (centres undefined) | 0.99%
43 | CC(OC(=O)c1ccc2noc(-c3ccccc3)c2c1)C(N)=O (centres undefined) | -8.19%
44 | CCC(CC)c1nnc(NC(=O)/C=C/c2ccco2)s1 | -2.29%
45 | COc1cc(/C=N\Nc2ccc([N+](=O)[O-])cn2)ccc1OCC(=O)O | -10.5%
46 | Cc1cc(CNC(=O)C2CCC(=O)N(CCc3ccc(Cl)cc3)C2)no1 (centres undefined) | 2.34%
47 | CC1CCN(C(=O)c2ccccc2NC(=O)Cc2ccccc2)CC1 | 2.82%
48 | Cc1nn(C(=O)c2ccoc2C)c(N)c1-c1ccccc1 | 193% (active)
49 | COc1ccc(CNc2nc3c(c(=O)[nH]c(=O)n3C)n2Cc2ccccc2)cc1 | 5.54%
50 | CSc1ccccc1-c1nnc(-c2ccc(Cl)cc2)o1 | -2.22%

Row | Compound | inhibition
51 | Cc1ccc(C(=O)NC2CCCC(C)C2C)cc1S(=O)(=O)N1CCCCC1 (centres undefined) | -1.76%
52 | COC/C=C/C1=CC2=CC(=O)C(C)(OC(=O)CCC(=O)OC)C(=O)C2=CO1 (centres undefined) | 64.3% (active)
53 | C=CCOc1cccc(C2C(C(=O)c3ccc(C)o3)=C(O)C(=O)N2c2nnc(C)s2)c1 (centres undefined) | 81.2% (active)
54 | CC(=O)N(CC(O)CO)c1c(I)c(C(=O)NCC(O)CO)c(I)c(C(=O)NCC(O)CO)c1I (centres undefined) | -0.91%
55 | O=C(O)CCn1c(Cc2ccccc2)nc2ccccc21 | 1.68%
56 | O=C(COC(=O)Cn1cnc2ccccc21)Nc1cccc2c1C(=O)c1ccccc1C2=O | 155% (active)
57 | CCc1ccc(-c2cc(C)no2)cc1S(=O)(=O)NCCc1ccc(S(N)(=O)=O)cc1 | 7.69%
58 | COC(=O)c1cc(OCC(=O)NC2CCCc3ccccc32)cc(C(=O)OC)c1 (centres undefined) | 40.6% (active)
59 | O=C(CN1CCN(S(=O)(=O)c2ccc(Cl)s2)CC1)N1CCCCC1 | 5.82%
60 | Cc1cccc(-c2c(NC(=O)c3ccco3)oc3ccc(Cl)cc3c2=O)c1 | -4.25%
61 | Cc1ccc(NC(=O)c2cc(-c3ccc(C)o3)nc3ccccc23)nc1 | 56.2% (active)
62 | COC(=O)c1sc(NC(=S)NC(=O)c2ccc(C)cc2)nc1C | 98.3% (active)
63 | O=C(OCc1cc(Cl)ccc1OC(F)F)c1cccnc1 | -0.26%
64 | Cc1cc(C)cc(OCC(=O)Nc2ccc(N3CCOCC3)cc2N2CCOCC2)c1 | 1.14%
65 | COC(=O)c1sc(C(F)(F)F)c(-c2ccccc2)c1S(=O)(=O)N(C)C | 4.01%
66 | Cc1ccc(/C=C(\C#N)C(=O)Nc2cccc3ncccc23)o1 | 138% (active)
67 | O=C(CNC(=O)Cc1ccccc1)N=Nc1c(O)[nH]c2ccc(Br)cc12 | 4.04%
68 | CCCSc1ncccc1C(=O)O | -3.51%
69 | CC(=O)NC(C)(C)C1CC=C(C)/C(=N\O)C1 (centres undefined) | -0.57%
70 | C=C(C)CSc1nnc(-c2ccc(C)cc2)n1N | -0.24%
71 | CN(C)[C@@H]1C(=O)C(C(N)=O)=C(O)[C@@]2(O)C(=O)C3=C(O)c4c(O)ccc(Cl)c4[C@@H](O)[C@H]3C[C@@H]12 | 31.5%
72 | Cc1cc(C)c(-c2csc(NC(=O)CCCc3nc4ccccc4c(=O)[nH]3)n2)c(C)c1 | -5.51%
73 | COc1ccccc1/C=C/C(=O)NC(=S)N1CCOCC1 | -5.3%
74 | CCOc1ccc(N(CC(=O)NCC2CCCO2)S(=O)(=O)c2ccc(C)cc2)cc1 (centres undefined) | -3.41%
75 | CN(C)/C=C1/Nc2ccccc2C1=O | 5.28%

Row | Compound | inhibition
76 | COC(=O)c1ccc(SCc2ccccc2)nc1 | 11.2%
77 | COCc1c(N)c(C)nc(Cl)c1C#N | 8.83%
78 | Cc1sc(NC(=S)NC(=O)c2cccs2)nc1-c1ccc(CC(C)C)cc1 | -5.44%
79 | CCC(C)[C@H]1COCCS(=O)(=O)N1Cc1ccc(C)cc1 (some centres undefined) | -11.6%
80 | COc1ccc(OC)c(NC(=O)CN(C)CCOc2ccc(Br)cc2)c1 | -19.6%
81 | CCCn1c(C2CCCN2c2nc(-c3ccc(C)cc3)cs2)nc2cc(Cl)c(N3CCCCC3)cc21 (centres undefined) | 75.2% (active)
82 | O=C(CCCn1c(SCC(=O)c2ccc(F)cc2)nc2ccccc2c1=O)NCc1ccco1 | 2.72%
83 | Cn1c2ccccc2c(=O)c2c(=O)n(Cc3ccco3)c(COc3ccccc3)nc21 | 60.6% (active)
84 | COc1cccc(-c2nc(CS(=O)CC(=O)NCc3ccc(F)cc3)c(C)o2)c1 (centres undefined) | 0.44%
85 | COc1ccc(/C(N)=N/OC(=O)CCCc2ccccc2)cc1 | -1.09%
86 | Cc1ccn2cc(-c3nonc3C)cc2c1 | 11.9%
87 | O=C(COC(=O)C1CCN(S(=O)(=O)c2ccc3c(c2)OCCO3)CC1)Nc1ccccc1OC(F)F | 0.49%
88 | COc1ccc(/C=N/NC(=O)c2ccncc2)cc1CN1CCCc2ccccc21 | 9.1%
89 | COC1=C(N2CCOCC2)C(=O)c2ccccc2C1=O | 6.69%
90 | C=CCNc1nnc(SCC(=O)N2CCCCC2)c2ccccc12 | 120% (active)
91 | CN(C(=O)COC(=O)CNC(=O)C12CC3CC(CC(C3)C1)C2)c1ccccc1 | -5.29%
92 | CCC1(C)Cc2c(sc3nc(SC)[nH]c(=O)c23)CO1 (centres undefined) | 6.42%
93 | O=S(=O)([N-]c1nc2ccccc2nc1-[n+]1ccc(Cc2ccccc2)cc1)c1ccc(Br)s1 | 87.1% (active)
94 | CCCCC(NS(=O)(=O)c1ccc(C)cc1)C(=O)Oc1ccc2c3c(c(=O)oc2c1)CCC3 (centres undefined) | 1.03%
95 | COC(=O)C[n+]1cccc2ccccc21 | 195% (active)
96 | O=C(NCc1ccccn1)c1ccc2nc(-c3ccco3)c(-c3ccco3)nc2c1 | 106% (active)
97 | COc1ccc(-c2cc(C(=O)N(C)Cc3ccccc3)c3ccccc3n2)cc1 | -5.9%
98 | CCN(CC)CCNC(=O)c1sc2ncn(CC(=O)Nc3ccc(C)c(Cl)c3)c(=O)c2c1C | -4.53%
99 | O=[N+]([O-])c1cc([N+](=O)[O-])c(Oc2cc(F)cc(F)c2F)cc1NN1CCCCC1 | -1.7%
